Several values for one entry are separate records, joined by “and”; a condition that tells them apart may be missing. Equal values may be shown once. Records with an inconclusive call do not appear. Activity calls are given as the source filed them. Unless noted, the rule behind the calls is not given here. Non-standard residues stand in square brackets, D forms with d. Residues, ends and D or L forms follow the SMILES beside them. *: point of attachment. Sta = CC(C)C[C@H](N)[C@@H](O)CC(=O)O; Isovaleryl = CC(C)CC(=O)*

Experiment [1] is described as follows: qHTS profiling of the MIPE4 collection as inhibitors of Plasmodium falciparum (3D7) proliferation (AID 743344).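 Note: scaled between DMSO vehicle wells and 0.29 µM artemisinin as full inhibition.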 Particulars: P. falciparum 3D7 in erythrocytes, SYBR Green DNA fluorescence, 72 h; at 28.5 µM unless noted. Summed up:
(§1)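 Erythrocytes infected with P. falciparum (0.3% parasitemia, 2.5% hematocrit) incubated with compounds 72 h at 37 C, 5% CO2. Lysis with saponin/Triton buffer containing SYBR Green I, overnight at room temperature in the dark; DNA fluorescence (485/535 nm) normalised to 0.29 uM artemisinin and DMSO.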

A short description of experiment [2]: qHTS profiling of the MIPE4 collection as inhibitors of Plasmodium falciparum (DD2) proliferation (AID 743345). Conditions: P. falciparum Dd2 in erythrocytes, SYBR Green DNA, 72 h; at 28.5 µM unless noted. In short, it runs like this:
as §1

A short description of experiment [3]: qHTS profiling of the MIPE4 collection as inhibitors of Plasmodium falciparum (DD2) proliferation (Rep 2) (AID 743346). Particulars: P. falciparum Dd2 in erythrocytes, SYBR Green DNA, 72 h; at 28.5 µM unless noted. In short, it runs like this:
as §1
For orientation: qHTS replaces the single test concentration by a dilution series.

Experiment [4] is described as follows: qHTS profiling of the MIPE4 collection as inhibitors of Plasmodium falciparum (HB3) proliferation (AID 743347).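 Note: plate controls were DMSO vehicle wells for no effect and artemisinin wells for full effect.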 Conditions: P. falciparum HB3 in erythrocytes, SYBR Green DNA, 72 h; at 28.5 µM unless noted. In short, it runs like this: as §1
Experiment [5] in a line: qHTS Assay for Identifying Gametocytocidal Compounds (AID 743244; active = well fitted curve in the direction sought with a large enough effect; an effect the other way counts as inactive or inconclusive; note: potency is the fitted concentration of half-maximal effect;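 for max response: % is set by controls: 0 for no effect and ±100 for the full control effect; actives lower the fluorescent signal which means gametocytes are killed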). Particulars: P. falciparum 3D7 stage III-V gametocytes, alamarBlue, 72 h; max response: stronger effect = lower value. In short, it runs like this: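 Late gametocytes (III–V), P. falciparum 3D7; 72 h drug, then 24 h alamarBlue; resazurin reduction read by fluorescence.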
Experiment [6] in a line: qHTS profiling for inhibitors of Plasmodium falciparum (DD2) proliferation (AID 743323). Particulars: lower = more inhibition; at 28.7 µM (top of the series) unless noted. Summed up: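 P. falciparum Dd2-infected erythrocytes (0.3% parasitemia, 2.5% hematocrit) exposed 72 h at 37 C, 5% CO2. Lysis with SYBR Green, overnight at room temperature, fluorescence 485/535 nm; normalized to 0.29 uM artemisinin and DMSO.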

Experiment [7] is described as follows: qHTS profiling for inhibitors of Plasmodium falciparum (HB3) proliferation (AID 743324; active = well fitted curve in the direction sought with a large enough effect; an effect the other way counts as inactive or inconclusive;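 note: 100% = DMSO vehicle wells and 0% = artemisinin-treated control wells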). Conditions: Plasmodium falciparum HB3 blood-stage proliferation; at 28.7 µM (top of the series) unless noted. In short, it runs like this:
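P. falciparum HB3 grown in erythrocytes (0.3% parasitemia, 2.5% hematocrit final) with compound for 72 h at 37 C, 5% CO2. Parasite DNA detected by SYBR Green after saponin/triton lysis overnight; normalized to 0.29 uM artemisinin and DMSO.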

The nature of experiment [8]: qHTS assay for cell viability of HEK293 cells (AID 743288; active = well fitted curve in the direction sought with a large enough effect; an effect the other way counts as inactive or inconclusive; note: nearly all actives have a fitted effect of over 50% in size; note: potency is the fitted concentration of half-maximal effect; for max response: % is set by controls: 0 for no effect and ±100 for the full control effect). Particulars: ATP luminescence (CellTiter-Glo), 18 h; max response: stronger effect = lower value. Summed up:
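The Tox21 protocol used parental HEK293 cells treated for 18 h at 37 C with compounds delivered by pintool; ATP-coupled luminescence after 30 min at room temperature gave viability.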

Experiment [9] is described as follows: qHTS assay for cell viability of the p53RE-bla HCT-116 cell line (AID 743292; active = well fitted curve in the direction sought with a large enough effect; an effect the other way counts as inactive or inconclusive; note: nearly all actives have a fitted effect of over 55% in size; note: potency is the fitted concentration of half-maximal effect). Summed up:
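Compound-exposed HCT-116 (p53RE-bla) cells, 4,000 per well, were kept 16 h at 37 C following a 5 h preincubation. Cell number was estimated from total ATP by CellTiter-Glo luminescence read after 30 min at room temperature.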

In the case of `CC(C)CC(=O)N[C@H](C(=O)N[C@H](C(=O)N[C@@H](CC(C)C)[C@@H](O)CC(=O)N[C@@H](C)C(=O)N[C@@H](CC(C)C)[C@@H](O)CC(=O)O)C(C)C)C(C)C` (Isovaleryl-VV[Sta]A[Sta]-OH), the parasite growth, % of DMSO control in experiment [1] worked out at 59.4%. Further, the parasite growth remaining, % of DMSO control (lower = more inhibition) in [2] came to 99.1%. Also, the parasite growth, % of control (lower = inhibition) in experiment [3] worked out at 58.8%. The growth, % of control in [4] is 64.1%.

`CCCCc1ccc2nc(NC(=O)OC)[nH]c2c1`: the max response in [5] is 5.64% (inactive). For the same compound, the parasite growth, % of DMSO control in experiment [1] turned out to be 49.5%. Moreover, the parasite growth remaining, % of DMSO control (lower = more inhibition) in experiment [2] is 85.9%. For the same compound, the parasite growth, % of control (lower = inhibition) in [3] worked out at 56.6%. Moreover, in experiment [4], the growth, % of control was 27.6%.

As for `CC(S)C(=O)NCC(=O)O` (stereo not given), the max response in experiment [5] is -4.83% (inactive). For the same compound, in [1], the parasite growth, % of DMSO control worked out at 95.6%. Also, in experiment [2], the parasite growth remaining, % of DMSO control (lower = more inhibition) turned out to be 123%. For the same compound, in [3], the parasite growth, % of control (lower = inhibition) is 91.7%. The same compound registered a growth, % of control in experiment [4] of 95.5%.

In the case of `COc1ccc2cc([C@H](C)C(=O)O)ccc2c1`, the max response in experiment [5] was 18.3% (inactive) and 6.4% (inactive). In addition, in experiment [1], the parasite growth, % of DMSO control is 106%. Also, the parasite growth remaining, % of DMSO control (lower = more inhibition) in [2] stood at 100%. Also, the parasite growth, % of control (lower = inhibition) in experiment [3] was determined as 91%. Also, the growth, % of control in [4] was 102%.

With `CN(C)C(=O)COC(=O)Cc1ccc(OC(=O)c2ccc(N=C(N)N)cc2)cc1`, in [5], the max response is 10.2% (inactive). In [1], this compound gave a parasite growth, % of DMSO control of 75%. Besides, the parasite growth remaining, % of DMSO control (lower = more inhibition) in [2] amounted to 93%. The parasite growth, % of control (lower = inhibition) in experiment [3] was 43%.

`O=C(O)c1cn(-c2ccc(F)cc2)c2cc(N3CCNCC3)c(F)cc2c1=O`: in [5], the max response was 2.27% (inactive). For the same compound, the parasite growth, % of DMSO control in experiment [1] stood at 92.9%. Besides, in experiment [2], the parasite growth remaining, % of DMSO control (lower = more inhibition) was determined as 67.2%. Besides, in [3], the parasite growth, % of control (lower = inhibition) turned out to be 50.7%. For the same compound, the growth, % of control in [4] was 208%.

`C=CCc1cc(OC)c(O)c(C(=O)NCCO)c1`: in experiment [5], the max response is -5.25% (inactive).

Turning to `CN(C)CCCC1(c2ccc(F)cc2)OCc2cc(C#N)ccc21` (stereo not given), the max response in experiment [5] is 7.27% (inactive). Also, the parasite growth, % of DMSO control in experiment [1] was 95.4%. Further, the parasite growth, % of control (lower = inhibition) in experiment [3] was found to be 45.5%.

`C[C@H](Cc1ccc(O)c(O)c1)[C@@H](C)Cc1ccc(O)c(O)c1`: the max response in experiment [5] is 4.03% (inactive). The parasite growth, % of DMSO control in [1] came to 15.1%. Also, in experiment [2], the parasite growth remaining, % of DMSO control (lower = more inhibition) was found to be 17.2%. Besides, the parasite growth, % of control (lower = inhibition) in [3] turned out to be 16.4%.

With `Nc1cccc2c1CN(C1CCC(=O)NC1=O)C2=O` (stereo not given), the max response in [5] is 12.8% (inactive) and 1.91% (inactive). Besides, the activity, percent of control in experiment [6] was 89.3% [at 57.5 µM] and 104% [at 57.5 µM]. In experiment [7], the remaining proliferation (% of control), lower = more inhibition was 96.8% [at 57.5 µM] and 102% [at 57.5 µM]. The compound further returned a parasite growth, % of DMSO control in [1] of 83.6% [at 57.5 µM]. Further, the parasite growth remaining, % of DMSO control (lower = more inhibition) in experiment [2] was 107% [at 57.5 µM]. In addition, the parasite growth, % of control (lower = inhibition) in experiment [3] turned out to be 127% [at 57.5 µM]. Further, in [4], the growth, % of control was 108% [at 57.5 µM].

For the compound `Clc1ccc(C(Cn2ccnc2)OCc2ccsc2Cl)c(Cl)c1` (stereo not given), the Potency in [5] was 6.31 µM (active). Further, the parasite growth, % of DMSO control in experiment [1] came out at 4.99%. Also, the parasite growth, % of control (lower = inhibition) in [3] was found to be 15.9%. Further, the growth, % of control in [4] turned out to be 8.47%.

Consider `O=C(CCc1ccc(O)cc1)c1c(O)cc(O)cc1O`, for which the max response in [5] was 19.3% (inactive). The same compound came in with a parasite growth, % of DMSO control in experiment [1] of 10.4%. Moreover, the parasite growth remaining, % of DMSO control (lower = more inhibition) in experiment [2] stood at 96.7%. The parasite growth, % of control (lower = inhibition) in [3] turned out to be 7.72%. The same compound came in with a growth, % of control in experiment [4] of 5.58%.

Regarding `Cc1ncc([N+](=O)[O-])n1CC(C)O` (stereo not given), the max response in experiment [5] was 9.98% (inactive). This compound also gave a parasite growth, % of DMSO control in experiment [1] of 94.7%. Besides, in experiment [2], the parasite growth remaining, % of DMSO control (lower = more inhibition) stood at 95.7%. Further, the parasite growth, % of control (lower = inhibition) in experiment [3] stood at 94.8%. In experiment [4], the growth, % of control worked out at 99.2%.

Regarding `CCc1nc(N)nc(N)c1-c1ccc(Cl)cc1`, in experiment [5], the max response was 14.3% (inactive). Also, the Potency is 10 µM (active) and 12.6 µM (active) in [8]; 28.2 µM (active) in experiment [9]. For the same compound, in [6], the activity, percent of control worked out at 90.3%. For the same compound, the remaining proliferation (% of control), lower = more inhibition in experiment [7] is 3.84%. This compound returned a parasite growth, % of DMSO control in experiment [1] of 30.2%. Also, in experiment [2], the parasite growth remaining, % of DMSO control (lower = more inhibition) amounted to 83.6%. Moreover, the parasite growth, % of control (lower = inhibition) in experiment [3] is 85.4%. The same compound displayed a growth, % of control in experiment [4] of 18.1%.

For the compound `CC1(C)C(=O)N(CCN2CCC(C(=O)c3ccc(F)cc3)CC2)c2ccccc21`, the max response in [5] is 6.71% (inactive). Besides, in experiment [1], the parasite growth, % of DMSO control is 49%. Besides, the parasite growth remaining, % of DMSO control (lower = more inhibition) in [2] amounted to 15.4%. Also, the parasite growth, % of control (lower = inhibition) in experiment [3] came to 26.2%. The compound further displayed a growth, % of control in experiment [4] of 34.5%.

As for `O=c1ccc2ccc(O)c(O)c2o1`, the parasite growth, % of DMSO control in experiment [1] turned out to be 169%. For the same compound, the parasite growth, % of control (lower = inhibition) in [3] worked out at 19.7%.

Consider `N[C@@H](Cc1cc(I)c(Oc2cc(I)c(O)c(I)c2)c(I)c1)C(=O)O`, for which the max response in [5] was 2.42% (inactive); in [8], -6.73% (inactive). In addition, the Potency result in [9] was “inactive”. The compound also registered a parasite growth, % of DMSO control in experiment [1] of 89.8%. Besides, the parasite growth remaining, % of DMSO control (lower = more inhibition) in experiment [2] is 89.9%. Also, the parasite growth, % of control (lower = inhibition) in experiment [3] was found to be 91.7%. In experiment [4], the growth, % of control was found to be 75.1%.

The values are drawn from PubChem BioAssay (NCATS).
